Activity calls are given as the source filed them.
Key:
[1] = test system: PRMT1 (protein arginine N-methyltransferase 1); experiment: small molecules binding arginine methyltransferase PRMT1 – biochemical, small-molecule microarray, 635 nm fluorescence, primary screen (AID 1088); settings: higher = more signal;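 note: binding of Prmt1 protein to compounds spotted on small-molecule microarray slides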
[2] = growth effects on S. cerevisiae YJM789 – YJM789 clinical isolate, OD600, 24 h, basal, primary screen (AID 1089); settings: higher = more signal, called active from +8 up or from −8 down;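 note: growth of clinical yeast isolate S. cerevisiae YJM 789 seeded 1000 cells per well; test concentration not given here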
[3] = S. pombe growth modifiers, basal conditions – strain 972, OD600, 24 h, no modulator, primary screen (AID 1090);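 note: basal condition with compound alone and no growth modifier present; test concentration not given here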; settings: S. pombe 972 growth, higher = more signal, called active from +8 up or from −8 down
[4] = budding yeast growth modifiers under rapamycin – strain BY4716, OD600, 96 h, primary screen (AID 1091); note: test concentration not given here; settings: S. cerevisiae BY4716 + rapamycin, higher = more signal, called active from +8 up or from −8 down
[5] = molecular target: Torsin-1A-interacting protein 2 (Homo sapiens) (UniProt Q8NFQ8); experiment: small molecules binding lysate-expressed LULL1 – cell lysate, human LULL1 lysate, 635/667 nm fluorescence, primary screen (AID 1092); settings: small-molecule microarray, hLULL1 lysate binding, 635 nm fluorescence; higher = more signal;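 note: probe is lysate of COS7 cells overexpressing human LULL1; score merges per-feature 667 nm fluorescence with signal-to-noise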
Torsin-1A-interacting protein 2 (Homo sapiens), sequence (Q8NFQ8 whole entry, looked up): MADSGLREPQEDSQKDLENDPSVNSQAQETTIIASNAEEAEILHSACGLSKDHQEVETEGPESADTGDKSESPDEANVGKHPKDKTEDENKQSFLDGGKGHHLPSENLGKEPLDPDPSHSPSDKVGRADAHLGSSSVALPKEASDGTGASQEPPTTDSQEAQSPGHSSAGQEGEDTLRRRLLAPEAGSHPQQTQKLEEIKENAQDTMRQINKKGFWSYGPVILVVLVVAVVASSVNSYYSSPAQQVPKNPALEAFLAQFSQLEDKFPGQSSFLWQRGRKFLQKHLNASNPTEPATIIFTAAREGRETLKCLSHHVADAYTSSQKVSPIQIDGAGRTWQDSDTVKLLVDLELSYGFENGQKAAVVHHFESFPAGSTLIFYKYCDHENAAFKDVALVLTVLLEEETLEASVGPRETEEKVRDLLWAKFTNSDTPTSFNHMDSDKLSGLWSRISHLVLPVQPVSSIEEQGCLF

[6] = optical density change of DRC41 E. coli – strain DRC41, OD650, 24 h, E. coli filamentation project, primary screen (AID 1093);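 note: MC1000 strain lacking acrAB efflux and sulA so SOS filamentation is blocked; test concentration not given here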; settings: E. coli DRC41 growth, higher = more signal, called active from +8 up or from −8 down
[7] = probe aLefty2 binding to arrayed compounds – biochemical, biotinylated probe, 635/667 nm fluorescence, primary screen (AID 1094); settings: small-molecule microarray, higher = more signal;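 note: score merges spot fluorescence near 667 nm with spot signal-to-noise ratio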
[8] = test system: Noggin (protein binding on small-molecule microarray); experiment: small molecules binding Noggin protein – biochemical, 635/667 nm fluorescence, primary screen (AID 1095); settings: 635 nm fluorescence, higher = more signal;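 note: score merges 667 nm feature fluorescence with signal to noise over triplicate slides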
[9] = molecular target: Neurogenic locus notch homolog protein 3 (Homo sapiens) (UniProt Q9UM47); experiment: small molecules binding NOTCH3 protein – biochemical, 635/667 nm fluorescence, primary screen (AID 1096); settings: small-molecule microarray, 635 nm fluorescence, higher = more signal
Neurogenic locus notch homolog protein 3 (Homo sapiens), sequence (Q9UM47 whole entry, looked up): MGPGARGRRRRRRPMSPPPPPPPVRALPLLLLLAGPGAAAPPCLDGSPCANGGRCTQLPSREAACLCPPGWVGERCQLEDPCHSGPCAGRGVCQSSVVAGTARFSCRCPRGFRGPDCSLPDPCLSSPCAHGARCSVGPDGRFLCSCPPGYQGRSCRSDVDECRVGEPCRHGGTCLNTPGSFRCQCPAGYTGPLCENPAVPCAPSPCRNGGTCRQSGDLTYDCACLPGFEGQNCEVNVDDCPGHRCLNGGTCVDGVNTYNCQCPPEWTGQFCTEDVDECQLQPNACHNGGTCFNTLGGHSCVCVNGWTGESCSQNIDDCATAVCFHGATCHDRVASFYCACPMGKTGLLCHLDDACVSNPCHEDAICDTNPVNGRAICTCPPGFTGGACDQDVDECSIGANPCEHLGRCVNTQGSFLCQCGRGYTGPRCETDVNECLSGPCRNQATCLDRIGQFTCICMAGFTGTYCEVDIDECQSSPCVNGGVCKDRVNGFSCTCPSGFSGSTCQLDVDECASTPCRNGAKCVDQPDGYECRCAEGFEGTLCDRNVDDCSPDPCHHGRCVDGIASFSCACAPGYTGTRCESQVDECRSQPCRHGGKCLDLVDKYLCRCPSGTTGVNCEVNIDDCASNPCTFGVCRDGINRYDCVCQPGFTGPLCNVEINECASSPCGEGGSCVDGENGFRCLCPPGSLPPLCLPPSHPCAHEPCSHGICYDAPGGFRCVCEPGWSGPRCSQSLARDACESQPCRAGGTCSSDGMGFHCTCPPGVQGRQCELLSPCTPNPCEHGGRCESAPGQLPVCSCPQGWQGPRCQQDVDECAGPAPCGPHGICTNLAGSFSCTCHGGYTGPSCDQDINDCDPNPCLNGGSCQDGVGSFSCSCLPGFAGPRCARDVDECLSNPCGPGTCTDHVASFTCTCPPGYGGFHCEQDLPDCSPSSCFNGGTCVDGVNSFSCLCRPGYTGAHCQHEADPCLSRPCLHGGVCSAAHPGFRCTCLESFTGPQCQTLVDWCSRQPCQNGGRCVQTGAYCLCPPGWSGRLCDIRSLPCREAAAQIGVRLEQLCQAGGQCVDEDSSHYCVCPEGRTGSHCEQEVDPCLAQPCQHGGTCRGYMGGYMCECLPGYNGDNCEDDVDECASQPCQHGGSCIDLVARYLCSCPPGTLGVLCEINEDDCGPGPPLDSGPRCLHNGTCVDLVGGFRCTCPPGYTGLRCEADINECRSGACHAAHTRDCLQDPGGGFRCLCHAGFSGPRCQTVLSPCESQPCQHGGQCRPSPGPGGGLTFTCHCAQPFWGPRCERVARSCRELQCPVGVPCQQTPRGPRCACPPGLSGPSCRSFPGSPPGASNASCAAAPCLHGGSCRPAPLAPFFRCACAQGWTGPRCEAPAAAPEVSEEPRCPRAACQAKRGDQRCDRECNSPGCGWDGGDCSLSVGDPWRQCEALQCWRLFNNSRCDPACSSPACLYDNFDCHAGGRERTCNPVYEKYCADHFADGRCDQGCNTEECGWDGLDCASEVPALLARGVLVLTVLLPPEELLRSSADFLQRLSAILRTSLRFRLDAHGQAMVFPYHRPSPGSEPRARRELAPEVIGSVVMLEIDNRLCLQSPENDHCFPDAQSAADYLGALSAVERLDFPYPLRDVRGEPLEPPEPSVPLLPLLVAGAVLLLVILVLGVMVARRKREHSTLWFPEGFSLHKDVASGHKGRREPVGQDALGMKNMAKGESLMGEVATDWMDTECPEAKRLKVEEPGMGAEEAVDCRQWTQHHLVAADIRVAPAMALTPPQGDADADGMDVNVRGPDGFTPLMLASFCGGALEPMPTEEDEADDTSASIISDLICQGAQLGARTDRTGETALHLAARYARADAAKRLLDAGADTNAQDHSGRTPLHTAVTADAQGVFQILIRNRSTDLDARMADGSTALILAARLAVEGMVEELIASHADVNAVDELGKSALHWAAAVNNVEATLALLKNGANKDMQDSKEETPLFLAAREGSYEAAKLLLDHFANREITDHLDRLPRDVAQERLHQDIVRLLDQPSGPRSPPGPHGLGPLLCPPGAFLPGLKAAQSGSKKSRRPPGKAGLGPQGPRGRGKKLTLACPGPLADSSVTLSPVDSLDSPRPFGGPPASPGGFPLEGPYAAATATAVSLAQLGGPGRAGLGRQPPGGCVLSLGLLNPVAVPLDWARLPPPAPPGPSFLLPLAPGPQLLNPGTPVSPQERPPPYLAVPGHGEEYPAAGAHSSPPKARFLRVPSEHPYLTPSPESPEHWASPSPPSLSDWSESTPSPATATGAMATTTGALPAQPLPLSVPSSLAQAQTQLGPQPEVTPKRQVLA

[10] = probe aEGFR binding to arrayed compounds – biochemical, biotinylated probe, 635/667 nm fluorescence, primary screen (AID 1097); settings: small-molecule microarray, higher = more signal;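 note: probe is a biotinylated anti-EGFR antibody binding compounds printed on slides; score combines fluorescence near 667 nm and signal to noise of each spot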

Row | Compound | composite z-score [1] | z-score [2] | z-score [3] | z-score [4] | composite z-score [5] | z-score [6] | composite z-score [7] | composite z-score [8] | composite z-score [9] | composite z-score [10]
1 | COC(=O)C[C@H]1O[C@]2(C(=O)N(Cc3ccccc3)c3ccc(I)cc32)[C@@H](C)[C@@H]1[Si](C)(C)c1ccc(OC)cc1 | -0.949 | 0.595 (inactive) | 0.676 (inactive) | 1.58 (inactive) | -0.484 | -0.556 (inactive) | -0.0561 | -0.598 | -0.625 | -0.101
2 | CO[C@]12C=C(Br)[C@@H](C[C@@H]1c1ccccc1)[C@@]1(CO1)C2=O | -0.167 | -0.0474 (inactive) | -4.38 (inactive) | -0.208 (inactive) | -0.132 | 2.43 (inactive) | -0.2 | 0.706 | 0.243 | -0.14
3 | C[C@@H]1CC[C@H]2C(=O)N3[C@@H](CC[C@@H](C)[C@@H]3c3cccc(N4CCOCC4)c3)C(=O)N2[C@H]1c1cccc(Br)c1 | 0.969 | -0.586 (inactive) | -3.26 (inactive) | -1.19 (inactive) | 1.6 | 0.732 (inactive) | 0.075 | 0.964 | 0.981 | 0.161
4 | Cc1ccc(S[C@]2(C(=O)O)CC(=O)N(Cc3cc(C(F)(F)F)cc(C(F)(F)F)c3)[C@@H]2c2ccc(CO)cc2I)cc1 | 1.33 | -0.455 (inactive) | -2.26 (inactive) | 2.31 (inactive) | 1.59 | 0.663 (inactive) | 0.107 | -1.49 | -0.913 | -0.264
5 | O=C(N1CCCCC1)[C@@]1(CCS(=O)(=O)c2ccccc2)N=C(c2ccc(OCCCO)cc2)O[C@H]1c1ccccc1 | 1.24 | -0.418 (inactive) | -0.938 (inactive) | 30.4 (active) | 3.63 | 0.943 (inactive) | 0.0971 | 0.688 | 1.12 | -0.0828
6 | C=CCC(OC(C)=O)[C@@H]1[C@@H](N(Cc2cccc3ccccc23)C(=O)c2ccc(C)cc2)c2cc(OCCCO)ccc2N1C(=O)c1ccc(-c2ccccc2)cc1 (stereo not given in full) | 0.578 | -2.24 (inactive) | 0.167 (inactive) | -0.347 (inactive) | 0.298 | 1.29 (inactive) | -0.11 | 0.314 | 0.387 | -0.0967
7 | CC(=O)NCCCC[C@@H]1NC(=O)[C@@H]2C[C@H](C(=O)NCCCCCCN(C)C)[C@H](c3ccc(O)cc3)N2C1=O | 1.54 | 0.146 (inactive) | -0.542 (inactive) | 0.905 (inactive) | 2.4 | 1.02 (inactive) | 0.691 | 1.61 | 1.08 | 0.177
8 | O=C1O[C@H](c2ccccc2)[C@H](c2ccccc2)N2[C@H]1[C@@H](C(=O)NC[C@H](O)c1ccccc1)[C@]1(C(=O)Nc3ccc(C#CC4(O)CCCCCC4)cc31)[C@H]2c1ccc(OCCO)cc1 | 1.32 | 1.93 (inactive) | -0.538 (inactive) | 4.16 (inactive) | 2.72 | 3.35 (inactive) | 0.159 | 0.423 | 0.868 | 0.0301
9 | O=C1OCC=C[C@H]2OC34C=CCN(Cc5ccccc5)C(=O)[C@H]3N(CCO)C(=O)[C@@H]4[C@@H]12 (stereo not given in full) | 0.409 | -0.308 (inactive) | 0.176 (inactive) | -1.17 (inactive) | 2.08 | 2.13 (inactive) | -0.232 | -1.41 | -0.159 | -0.172
10 | C=CCc1cccc([C@H]2N[C@H](C(=O)O)CC[C@@H]2C)c1 | 0.453 | 0.468 (inactive) | 0.0843 (inactive) | 2.04 (inactive) | -0.0584 | 0.271 (inactive) | -0.203 | 1.17 | 0.245 | -0.0828
11 | CN(C)CCCC[C@@H]1NC(=O)[C@@H]2C[C@H](C(=O)NCCCCCNC(=O)CS)[C@H](c3ccc(O)cc3)N2C1=O | 1.42 | 0.081 (inactive) | -1.42 (inactive) | -0.342 (inactive) | 0.863 | 1.14 (inactive) | -0.0079 | 1.88 | 0.208 | 0.268
12 | C=CCC(OC(C)=O)[C@@H]1[C@@H](N(Cc2cc3ccccc3o2)C(=O)c2ccc(C)cc2)c2cc(OCCCO)ccc2N1C(=O)c1ccc2ccccc2n1 (stereo not given in full) | 0.207 | -0.0537 (inactive) | -0.518 (inactive) | -0.391 (inactive) | 0.285 | 2.74 (inactive) | -0.168 | 0.11 | 0.197 | -0.129
13 | CCCN1C(=O)[C@@]2(CCS(=O)(=O)c3ccccc3)N=C(c3ccc(OCCCO)cc3)O[C@H]2c2ccccc21 | 1.53 | 0.817 (inactive) | 0.69 (inactive) | 4.5 (inactive) | 2.8 | 0.341 (inactive) | 0.0686 | 1.03 | 1.09 | -0.0118
14 | CO[C@@H]1COC(=O)CC=C[C@@H](C)[C@H](OC)COC(=O)CC=C[C@H]1C | -0.0399 | -0.131 (inactive) | -0.761 (inactive) | -0.891 (inactive) | -0.266 | 0.162 (inactive) | -0.38 | 1.71 | -0.801 | -0.158
15 | COc1ccc(C(=O)Nc2ccc(CN3C(=O)[C@]4(O[C@H](CCn5cc(CCO)nn5)[C@@H]([Si](C)(C)c5ccc(OC)cc5)[C@@H]4C)c4ccccc43)cc2)cc1 | 1.56 | 1.42 (inactive) | -7.78 (inactive) | 1.13 (inactive) | 0.961 | 1.07 (inactive) | 0.201 | 1.65 | 1.08 | 0.14
16 | CC(C)[C@H]1NC(=O)[C@@]23C(=O)N[C@@H](Cc4ccccc4)C2[C@H](C)[C@@]2(C)O[C@H]2C3/C=C/C/C=C\CNC(=O)[C@H](C)NC1=O (stereo not given in full) | -1.24 | 0.782 (inactive) | 0.469 (inactive) | 0.41 (inactive) | -0.62 | -0.823 (inactive) | -0.287 | -0.632 | -0.517 | -0.255
17 | COCCCNC(=O)[C@@]1(Sc2ccc(C)cc2)CC(=O)N(Cc2cc(C(F)(F)F)cc(C(F)(F)F)c2)[C@@H]1c1ccc(CO)cc1I | -0.217 | -1.27 (inactive) | -3.56 (inactive) | 0.0085 (inactive) | 1.46 | 0.486 (inactive) | -0.105 | -1.76 | -0.973 | -0.288
18 | C#CCCCON=C1C[C@@H](O)[C@@H](O)[C@@H]2[C@@H]3C(=O)N(Cc4ccc5c(c4)OCO5)C(=O)[C@@H]3CC[C@@H]12 | 0.652 | 0.755 (inactive) | 0.783 (inactive) | 0.271 (inactive) | 0.852 | 0.105 (inactive) | -0.0367 | -0.0201 | 0.0568 | -0.0389
